GDH-TPI counter = GDH-TPI coupled enzyme inhibition counter-screen | GDH-TPI coupled enzyme counterscreen, NADH absorbance | inhibition, % at 4.8 µM | hit rate 1.2% among 360,000; in the data active means inhibition above about 30%
Mtb betalactam = beta-lactam sensitization of Mtb H37Rv. inhibition, % at 25 µM. hit rate 0.27% among 330,000. M. tuberculosis H37Rv growth with meropenem, percent inhibition; call rule not given here;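 further: growth measured after seven days incubation then overnight dye step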
RecA intein inh = Mtb RecA intein splicing inhibition; P9WHJ3; cell-free RecA intein splicing, fluorescence; inhibition, % (test concentration not listed); hit rate 0.75% among 290,000; AID 2221; in the data active means inhibition above about 30%
UGM FP inh = inhibitors of M. tuberculosis UDP-galactopyranose mutase | purified UGM, fluorescence polarization probe displacement | inhibition, % at 10 µM | hit rate 0.06% among 320,000 | AID 504406; in the data active means inhibition above about 10%, passing the limit was not always enough
Mtb FBA inh = inhibitors of M. tuberculosis fructose-bisphosphate aldolase. purified M. tuberculosis FBA, fluorescence read-out. inhibition, % at 1 µM. hit rate 2.3% among 360,000. AID 588726; in the data active means inhibition above about 27%
Target sequence (P9WQA3 whole entry, looked up): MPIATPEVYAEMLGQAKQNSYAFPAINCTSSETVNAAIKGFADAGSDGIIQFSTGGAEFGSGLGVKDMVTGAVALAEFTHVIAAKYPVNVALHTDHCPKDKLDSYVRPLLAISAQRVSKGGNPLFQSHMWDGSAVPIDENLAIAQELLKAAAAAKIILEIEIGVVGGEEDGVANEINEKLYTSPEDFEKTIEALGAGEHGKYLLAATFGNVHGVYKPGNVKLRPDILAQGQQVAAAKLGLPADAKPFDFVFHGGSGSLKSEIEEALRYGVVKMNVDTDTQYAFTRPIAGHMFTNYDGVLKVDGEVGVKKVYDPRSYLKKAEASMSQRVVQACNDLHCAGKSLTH
Rv3671c protease = inhibits the M. tuberculosis serine protease Rv3671c. P9WHR9. inhibition, % at 5.96 µM. hit rate 0.048% among 320,000. AID 2606; in the data active means inhibition above about 38%;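 further: extracellular domain of Rv3671c used as enzyme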
Of the large screens only hits and unclear results are named; the others gave an inactive call. In the library only some 4% were active in any assay of this set; here they are far more common.

O=C(Nc1ccc([N+](=O)[O-])cc1)N1CCCCC1	GDH-TPI counter 45
Cc1c(C(=O)OCC(=O)N2CC(C)CC(C)C2)oc2ccccc12 (stereo not given)	none
CCOC(=O)c1sc(NC(=O)CSc2ncn[nH]2)c(C#N)c1C	GDH-TPI counter 31.3
COc1ccccc1-c1cc(C(=O)N/N=C/c2ccc(C)s2)c2ccccc2n1	GDH-TPI counter 37
COc1ccc(-c2cc(=O)c3cc(O)ccc3o2)cc1	none
CC1(CCc2ccccc2)NC(=O)N(CC(=O)Nc2ccc(OC(F)F)cc2)C1=O (stereo not given)	none (no result: RecA intein inh)
COC(=O)/C=C1\S/C(=N/N=C/c2ccc(Cl)cc2)NC1=O	GDH-TPI counter 35
CC(C)(C)C1CCc2sc(C(=O)NNC(=O)CCl)cc2C1 (stereo not given)	RecA intein inh 67.3 (no result: Mtb betalactam, UGM FP inh, Rv3671c protease)
CCCCn1c(N)c(N(CC(C)C)C(=O)CCNC(=O)c2ccc([N+](=O)[O-])cc2)c(=O)[nH]c1=O	none (no result: Mtb betalactam, RecA intein inh, UGM FP inh, Rv3671c protease)
COc1ccc2c(C)c(CC(=O)N3CCN(C(=O)C4COc5ccccc5O4)CC3)c(=O)oc2c1 (stereo not given)	Mtb FBA inh 144.3
C/C(=N\NC(=O)c1ccc2c(c1)OCO2)c1ccc(NS(C)(=O)=O)cc1	GDH-TPI counter 36
CN(C)c1ccc(/C=C/c2ccc3ccccc3[n+]2C)cc1	none
CC(NC(=O)OC(C)(C)C)C(=O)Oc1cc2oc(=O)cc(-c3ccccc3)c2cc1Cl (stereo not given)	Mtb FBA inh 43
COc1ccc(CC(=O)OCn2nnc3ccccc3c2=O)cc1	none
O=C(N/N=C/c1ccc(O)cc1O)/C(=C/c1ccccc1)CCO	GDH-TPI counter 41.1
COc1ccc(/C=N/NC(N)=S)cc1OC(=O)c1cccc2ccccc12	GDH-TPI counter 33.5, Mtb betalactam inconclusive
COC(=O)c1cc(S(=O)(=O)NCc2cc(OC)c(OC)c(OC)c2)cn1C	none
C/C(=N\Nc1nccnc1Cl)c1ccc(O)cc1	none
COc1ccc2nc3oc(C(=O)N4CCN(c5ccccc5F)CC4)cc3cc2c1	none
C/C(=N\NC(=O)c1ccc2c(c1)OCO2)c1ccc(O)cc1	GDH-TPI counter 33
CNc1cncc(-c2ccc(OC)cc2)n1	Mtb FBA inh 172 (no result: Mtb betalactam, RecA intein inh, UGM FP inh, Rv3671c protease)
COc1cc(/C=C(/C#N)c2nc3ccccc3[nH]2)ccc1OCc1ccc(C(=O)O)o1	none
CCCCCC(=O)C(=O)c1ccc(O)cc1O	GDH-TPI counter 46
COc1ccc(N(C)S(=O)(=O)c2cccc(C(=O)OCC(=O)N(C)c3ccccc3)c2)cc1	none (no result: RecA intein inh)
CC(C)(C)C(=O)N1N=C(c2ccc(NS(C)(=O)=O)cc2)CC1c1cccs1 (stereo not given)	Mtb FBA inh 112
Cc1c(CC(=O)O)c(=O)oc2c(C)c(OCc3nn[nH]n3)ccc12	Mtb FBA inh 147
CCN1C(=O)[C@@H]2C(C(=O)c3cnccn3)=NN[C@@H]2C1=O	GDH-TPI counter 32
COCOCCn1cc(CN2CCS(=O)(=O)N(Cc3ccc(-c4ccncc4)cc3)C(CC(C)C)C2=O)nn1 (stereo not given)	none (no result: Mtb betalactam, RecA intein inh, UGM FP inh, Rv3671c protease)
O=C(CCN1C(=O)/C(=C/c2ccc(F)cc2)SC1=S)NC1C=CS(=O)(=O)C1 (stereo not given)	none
COc1ccc(/C=C/c2nc3ccccc3n2C)cc1	GDH-TPI counter 65
NNc1nc2sc3c(c2c(=O)n1C1CCCCC1)CCN(Cc1ccccc1)C3	none
CC(/C=C/c1ccc2c(c1)OCO2)=N/NC(=O)c1ccncc1	GDH-TPI counter 48
Cc1noc(C)c1C(=O)Nc1nc2ccc(S(C)(=O)=O)cc2s1	GDH-TPI counter 54
COc1cc(/C(O)=C(\C#N)c2nc3ccccc3[nH]2)cc(OC)c1OC	GDH-TPI counter 38.1 (no result: Rv3671c protease)
CN1CCN(c2nc(Nc3ccccc3)nc(N)c2[N+](=O)[O-])CC1	none
C=C(C)C1Cc2cc3ccc(=O)oc3cc2O1 (stereo not given)	Mtb FBA inh 185
C/C(CC(=O)Nc1ccc(Cl)cc1)=N\NC(=O)C(=O)N1CCCCC1	RecA intein inh 77.8
COc1cccc(Cn2c3ccc(NC(=O)CC(C)C(F)(F)F)cc3c(=O)n2C)c1 (stereo not given)	Mtb FBA inh 143 (no result: Mtb betalactam, RecA intein inh, UGM FP inh, Rv3671c protease)
CC(=O)c1ccc(Sc2nnnn2-c2ccccc2)c([N+](=O)[O-])c1	RecA intein inh 31
CC12CC3CC(C)(C1)CC(Nc1nc(N4CCOCC4)nc4ccccc14)(C3)C2	none
COc1ccc(/C=N/Nc2cn[nH]c(=O)c2Cl)cc1	GDH-TPI counter 36
CC1(C)Cc2c(C#N)c(N)n(-c3ccccc3)c(=S)c2CO1	none
O=C(NCc1cc(Cl)cc(Cl)c1)c1ccc2nc([C@@H]3O[C@H](CO)[C@H](O)[C@H](O)[C@H]3O)[nH]c2c1	none (no result: Mtb betalactam, RecA intein inh, UGM FP inh, Rv3671c protease)
COc1ccc(-c2cc3ccc(OCC(N)=O)cc3oc2=O)cc1OC	GDH-TPI counter 32
O=C(NCCCN1CCOCC1)c1cc(S(=O)(=O)N2CCCCC2)ccc1Cl	none (no result: Mtb betalactam, RecA intein inh, UGM FP inh, Rv3671c protease)
O=C1C(Cl)=C(NC(=O)c2ccccc2)C(=O)C(Cl)=C1NC(=O)c1ccccc1	GDH-TPI counter 34
Nc1ccc2nc[nH]c2c1	RecA intein inh 48.8
CC(Oc1ccc(Br)cc1)C(=O)NCC(c1cccs1)N1CCOCC1 (stereo not given)	none
O=c1[nH]c2cc(Cl)ccc2c(O)c1-c1cccc(Oc2ccccc2)c1	none
O=C(Nc1ccc2cn[nH]c2c1)c1c(Cl)cccc1Cl	none
O=C(NCCO)c1cc2ccccc2cc1O	none
O=C(NN=Cc1ccc(O)cc1)c1ccccc1NS(=O)(=O)c1cccs1	GDH-TPI counter 37 (no result: RecA intein inh)

Screens (PubChem BioAssay)
